This is an account of results in PubChem BioAssay (NCI).

Holding throughout (assay): NCI-60 one-dose screen, 48 h (100 = growth as untreated, 0 = no growth, -100 = all killed)
Assay [1] deals with SR leukemia. As to conditions: 10 µM unless noted.
Assay [2] relates to RPMI-8226 leukemia.
Assay [3] has as its system OVCAR-8 ovarian.
For assay [4], the system named is OVCAR-5 ovarian.
For assay [5], the system named is OVCAR-4 ovarian.
Assay [6] deals with SK-OV-3 ovarian.
Assay [7] relates to IGROV1 ovarian.
In assay [8] the test system is OVCAR-3 ovarian.
The test system of assay [9] is HS 578T breast.
Assay [10] has as its system NCI/ADR-RES ovarian.
The test system of assay [11] is T-47D breast.
The test system of assay [12] is BT-549 breast.
The test system of assay [13] is MDA-MB-435 melanoma.
In assay [14] the test system is SW-620 colon.
The subject of assay [15] is MCF7 breast.
For assay [16], the system named is HCT-116 colon.
The test system of assay [17] is KM12 colon.
The subject of assay [18] is HCC-2998 colon. The following applies: 10 µM unless noted.

About 83,000 compounds went through this panel and 20% of them were active in at least one assay; those are over-represented in the sample as a whole.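 For each line, cells grew in 96-well plates with the test compound present at a single concentration for 48 hours.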 A number with no mark means an inactive call. Active and inactive are the calls of the source. Rule for the calls: active = growth percent below 10; inactive = the rest.

In the case of `COc1cc(/C=C(/C)C[N+](=O)[O-])ccc1O`, the growth in assay [1] is 34%; in assay [2] (10 µM unless noted) it was 64.3%; in assay [3] (10 µM unless noted), 94.7%; in assay [4] (10 µM unless noted), 110%; in assay [5] (10 µM unless noted) it was 104%; in assay [6] (10 µM unless noted) it was 103%. In addition, the growth is 44.1% in [7] (10 µM unless noted); 85.4% in assay [8] (10 µM unless noted); 98.7% in assay [9] (10 µM unless noted); 102% in [10] (10 µM unless noted); 56.7% in [11] (10 µM unless noted); 113% in assay [12] (10 µM unless noted). Further, the growth in assay [13] (10 µM unless noted) is 105%; in assay [14] (10 µM unless noted), 48.9%; in [15] (10 µM) it was 16.5%; in assay [16] (10 µM unless noted) it was 82.7%; in assay [17] (10 µM unless noted) it was 96.5%.

For `CC(C)c1ccc2nc3ccc(C(=O)NCCN4CCN(c5ccccc5)CC4)cn3c(=O)c2c1`, the growth in assay [1] is 51.7%; in [2] (10 µM unless noted), 20.5%; in assay [3] (10 µM unless noted) it was 46.8%; in [4] (10 µM unless noted), 91.1%; in [5] (10 µM unless noted), 63.9%; in assay [6] (10 µM unless noted), 93.4%. The growth was 78.7% in assay [7] (10 µM unless noted); 77.5% in assay [8] (10 µM unless noted); 59.2% in [9] (10 µM unless noted); 32.2% in [10] (10 µM unless noted); 28.5% in assay [11] (10 µM unless noted); 51.3% in [12] (10 µM unless noted). The growth is 58.7% in assay [13] (10 µM unless noted); 87.4% in assay [14] (10 µM unless noted); 58.8% in assay [15] (10 µM); 53.6% in assay [16] (10 µM unless noted); 75.9% in [18]; 67.2% in [17] (10 µM unless noted).

For the compound `CN(C)c1ccc(N=Nc2cccc3ccccc23)cc1`, the growth in assay [1] is 111%; in assay [2] (10 µM unless noted), 72.5%; in assay [3] (10 µM unless noted), 94.8%; in assay [4] (10 µM unless noted), 107%; in assay [5] (10 µM unless noted), 81.4%; in assay [6] (10 µM unless noted), 80.1%. The growth in assay [7] (10 µM unless noted) was 67.2%; in [8] (10 µM unless noted) it was 84.3%; in [9] (10 µM unless noted), 95%; in assay [10] (10 µM unless noted) it was 102%; in [11] (10 µM unless noted) it was 22.2%; in [12] (10 µM unless noted) it was 76.8%. Besides, the growth in assay [13] (10 µM unless noted) is 98.8%; in assay [14] (10 µM unless noted) it was 98.6%; in assay [15] (10 µM), 14.2%; in [16] (10 µM unless noted), 75.2%; in [18], 69.2%; in assay [17] (10 µM unless noted), 94.2%.

Take `O=C1c2ccccc2C(=O)c2sc(Nc3ccc(Cl)cc3)nc21`: the growth in [1] is 4.26% (active); in assay [2] (10 µM unless noted), 7.64% (active); in [3] (10 µM unless noted), 10.6%; in assay [4] (10 µM unless noted), -62.5% (active); in assay [5] (10 µM unless noted) it was 1.65% (active); in assay [6] (10 µM unless noted), 100%. The growth in assay [7] (10 µM unless noted) is 34.8%; in assay [8] (10 µM unless noted), -39.6% (active); in assay [9] (10 µM unless noted), 70.6%; in [10] (10 µM unless noted) it was 16.8%; in [11] (10 µM unless noted) it was 29.2%; in assay [12] (10 µM unless noted) it was 75.9%. Further, the growth was -87.5% (active) in assay [13] (10 µM unless noted); -40% (active) in assay [14] (10 µM unless noted); -60.3% (active) in assay [15] (10 µM); -36.6% (active) in [16] (10 µM unless noted); 57.6% in assay [18]; 60.1% in [17] (10 µM unless noted).

In the case of `CN(C)C(=O)c1ccc(SC(=S)NCc2ccccc2)cc1`, the growth in assay [1] was -36.6% [100 µM] (active); in [2] (10 µM), 107%; in [2] (100 µM), -27.3% (active); in assay [3] (10 µM), 106%; in assay [3] (100 µM), -6.08% (active); in assay [4] (10 µM) it was 113%. The growth is 20.1% in assay [4] (100 µM); 113% in assay [5] (10 µM); 43.8% in assay [5] (100 µM); 108% in assay [6] (10 µM); 108% in assay [6] (100 µM); 116% in assay [7] (10 µM). Besides, the growth in [7] (100 µM) was -28.3% (active); in assay [8] (10 µM), 121%; in [8] (100 µM), 46.9%; in [10] (10 µM), 111%; in [10] (100 µM), 2.6% (active); in assay [11] (10 µM), 90%. Besides, the growth in [11] (100 µM) was 13.4%; in [12] (10 µM), 114%; in assay [12] (100 µM), -79.3% (active); in [13] (10 µM), 97.4%; in [13] (100 µM), 4.45% (active); in assay [14] (10 µM) it was 98.9%. For the same compound, the growth is -35.8% (active) in [14] (100 µM); 67.3% in assay [15] (10 µM); -7.59% (active) in [15] (100 µM); 100% in [16] (10 µM); -26.2% (active) in assay [16] (100 µM); 102% in assay [17] (10 µM). Further, the growth in assay [17] (100 µM) was 25.5%.

For `O=C(Nc1cccc(Br)c1)Oc1cccc2cccnc12`, the growth is 10.5% [100 µM] in assay [1]; 99.2% in [2] (10 µM); 1.75% (active) in assay [2] (100 µM); 108% in [4] (10 µM); 9.37% (active) in assay [4] (100 µM); 80.7% in assay [5] (10 µM). The growth in assay [5] (100 µM) is -4.65% (active); in assay [6] (10 µM), 110%; in [6] (100 µM), 102%; in assay [7] (10 µM), 106%; in assay [7] (100 µM), 6.09% (active); in [8] (10 µM), 119%. Further, the growth was -74.7% (active) in assay [8] (100 µM); 110% in assay [9] (10 µM); 79.3% in assay [9] (100 µM); 92% in [11] (10 µM); 2.98% (active) in [11] (100 µM); 90.5% in [12] (10 µM). The growth in [12] (100 µM) is 12.7%; in [13] (10 µM) it was 98.2%; in assay [13] (100 µM), 43.1%; in assay [14] (10 µM), 106%; in [14] (100 µM), 25%; in assay [15] (10 µM), 92.9%. Further, the growth is -37.7% (active) in assay [15] (100 µM); 92.7% in [16] (10 µM); 1.93% (active) in assay [16] (100 µM); 110% in assay [17] (10 µM); 40.1% in assay [17] (100 µM).
